Measurements published in PubChem BioAssay (NCATS).
“And” between values parts separate entries of the source, which are not always exact repeats. Equal values may be shown once. Unmarked numbers belong to inactive results. The source made the active and inactive calls. No rule for the calls is given here.

Key:
[1] = qHTS assay for small molecule activators of the human pregnane X receptor (PXR) signaling pathway (AID 720659); conditions: DPX-2 HepG2 CYP3A4-luciferase, 24 h; series mostly up to 92.3 µM
[2] = molecular target: Nuclear receptor subfamily 1 group I member 2 (Rattus norvegicus) (UniProt Q9R1A7); experiment: qHTS assay for small molecule activators of the rat pregnane X receptor (rPXR) signaling pathway (AID 651751); conditions: rPXR reporter cells, luciferase (One-Glo), 24 h
Also: 0% is about no effect.

Nuclear receptor subfamily 1 group I member 2 (Rattus norvegicus), sequence (Q9R1A7 whole entry, looked up): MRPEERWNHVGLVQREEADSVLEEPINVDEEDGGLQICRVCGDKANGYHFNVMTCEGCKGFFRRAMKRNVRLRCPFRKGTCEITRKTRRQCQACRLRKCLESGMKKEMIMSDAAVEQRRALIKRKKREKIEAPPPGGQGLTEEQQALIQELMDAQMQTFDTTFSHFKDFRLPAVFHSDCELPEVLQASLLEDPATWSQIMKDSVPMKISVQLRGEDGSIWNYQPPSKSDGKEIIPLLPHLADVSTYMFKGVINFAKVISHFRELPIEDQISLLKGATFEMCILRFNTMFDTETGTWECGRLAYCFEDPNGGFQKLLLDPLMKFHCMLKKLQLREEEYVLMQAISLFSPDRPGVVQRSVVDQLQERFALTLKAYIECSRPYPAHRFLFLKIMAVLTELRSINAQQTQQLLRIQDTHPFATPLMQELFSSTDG

Row | SMILES | outcome [1] | max response [2]
1 | CN1[C@@H]2CC[C@H]1CC(OC(=O)C(CO)c1ccccc1)C2 (stereo not given in full) | inactive | 
2 | CN(C)c1ccc(N=NS(=O)(=O)O)cc1 | inactive | 
3 | CCCOC(=O)c1ccc(O)cc1 |  | -2.03% and 0.0614% and -3.63%
4 | O=C(O)c1ccccc1Nc1cccc(C(F)(F)F)c1 | inactive | 1.7%
5 | CCCCCCCCCCCCCCCC(=O)OC(C)C | inactive | -0.444%
6 | CCCCCCCCCCCCCCCCCC(=O)O | inactive | 1.24% and 3.12% and 0.368%
7 | O=C1CN(/N=C/c2ccc([N+](=O)[O-])o2)C(=O)N1 | inactive | -1.4%
8 | c1ccc2sc(SSc3nc4ccccc4s3)nc2c1 | inactive | -2.5% and 11.1%
9 | O=C(O)/C=C\C(=O)O | inactive | 4.35%
10 | Oc1ccccc1O | inactive | 2.32%
11 | O=C(O)[C@H](O)[C@@H](O)[C@H](O)[C@H](O)CO | inactive | 
12 | C=CCCCCCCCCC(=O)O | inactive | 0.475%
13 | Nc1ccc([N+](=O)[O-])cc1O | inactive | -5.85% and -4.85%
14 | CN1CCC[C@H]1c1cccnc1 | inactive | 4.53% and 0.248%
15 | O=C(OCc1ccccc1)c1ccccc1 | inactive | -3.55%
16 | Nc1ccc(O)c([N+](=O)[O-])c1 | inactive | -2.38% and -0.765%
17 | CN(C)CCC(c1ccc(Cl)cc1)c1ccccn1 (stereo not given) | inactive | 3.17%
18 | CC1(C)S[C@@H]2[C@H](NC(=O)[C@H](N)c3ccccc3)C(=O)N2[C@H]1C(=O)O | inactive | -3.75%
19 | NCCO | inactive | -4.55%
20 | O=C(Nc1ccccc1)c1cc([N+](=O)[O-])ccc1Cl |  | -1.59%
21 | Nc1nc2ccc([N+](=O)[O-])cc2s1 | inactive | -3.29%
22 | CN(C)c1ccc(C(=C2C=CC(=[N+](C)C)C=C2)c2ccccc2)cc1 | inactive | 
23 | O=C(O)c1cc(O)c(O)c(O)c1 | inactive | -9.5%
24 | COc1cc(CNC(=O)CCCC/C=C/C(C)C)ccc1O |  | 0.324% and -3.76%
25 | Nc1cc(-c2ccncc2)c[nH]c1=O | inactive | -2.86%
26 | CC(C)OC(=O)c1cc(C(=O)OC(C)C)cc([N+](=O)[O-])c1 | inactive | 14.5%
27 | Nc1ccc(O)c(C(=O)O)c1 | inactive | -0.0122% and -1.86%
28 | CC(C)NCC(O)COc1cccc2ccccc12 (stereo not given) |  | 2% and 7.81%
29 | S=c1[nH]c2ccccc2s1 | inactive | 4.63% and 1.9%
